High-throughput results: PubChem, several laboratories
KLK7 zymogen act – activates the human kallikrein-7 zymogen; AID 652039; purified proKLK7, EDANS-DABCYL substrate fluorescence; 100% is mature enzyme control, 0% vehicle; activation, % at 7 µM; P49862; 370,000 tested, 0.9% active;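 active means activation above the mean of all tested compounds plus 3 SD, computed per campaign excluding outliers beyond control limits, cut at about 13% in these data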
SMARCA2 act – increases SMARCA2 function in MMTV reporter cells | MG213 cells, MMTV-luciferase reporter, dexamethasone, overnight | activation, % at 9.1 µM | 370,000 tested, 1% active; in the data active means activation above about 7.8%;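 further: 0% = vehicle wells and 100% = reference activator wells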
FAS-TE inh – FAS thioesterase (human) inhibition. AID 602261. recombinant FAS-TE, OMFH fluorogenic substrate, fluorescence endpoint. 360,000 tested, 0.67% active. inhibition, % at 15 µM;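 active means compounds whose normalised, plate-corrected inhibition of enzyme fluorescence in the single-dose primary screen is 50% or more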;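 further: 0% = DMSO with enzyme and 100% = substrate without enzyme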
GAA850 FXN act – frataxin GAA850 promoter activation; 360,000 tested, 0.56% active; activation, % at 6 µM; HEK293 lucGAA850 FXN promoter luciferase reporter, 24 h; percent of 10 µM SAHA response; AID 540364;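 active means activation above the average of all compounds screened plus 3 SD, cutoff fixed separately per campaign, cut at about 7.5% in these data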;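 further: 0% = DMSO wells and 100% = 10 µM SAHA wells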
FAS-TE conf – confirmation of human fatty acid synthase thioesterase inhibitors. inhibition, % at 15 µM. recombinant FAS-TE, OMFH fluorogenic substrate, fluorescence. shares compounds with FAS-TE inh. 2,300 tested, 45% active. AID 624325;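 active means compounds inhibiting the enzyme by at least 50% at 15 µM in any one of the replicates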;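 further: 0% = enzyme with DMSO only and 100% = wells lacking enzyme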
The depositor's hits bear a star. Compounds with a hit are over-represented: about 2.9% of the library has one in this group of screens.

O=C(NCCc1cn2ccccc2n1)c1ccccc1F was read as KLK7 zymogen act 0, SMARCA2 act 3, FAS-TE inh -2 and GAA850 FXN act -1.
For COc1cc(/C=N/NC(=O)c2cncc(Br)c2)cc([N+](=O)[O-])c1O the results were KLK7 zymogen act 0, SMARCA2 act -3, FAS-TE inh 58*, GAA850 FXN act 1 and FAS-TE conf 70*.
`CCOC(=O)c1c(Nc2ccccc2N)cc(C)nc1C` gave KLK7 zymogen act 0, SMARCA2 act -2, FAS-TE inh -6 and GAA850 FXN act -3.
O=C(COC(=O)c1ccc([N+](=O)[O-])o1)Nc1cccc(S(=O)(=O)N2CCCCC2)c1 was read as KLK7 zymogen act 0, SMARCA2 act 1, FAS-TE inh 6 and GAA850 FXN act 1.
`N#Cc1ccc(OCc2nnc(SCC(=O)N3CCCc4ccccc43)n2-c2ccccc2)cc1` gave KLK7 zymogen act 0, SMARCA2 act 1, FAS-TE inh 1 and GAA850 FXN act 2.
`CC(C)(CNC(=O)c1ccc([N+](=O)[O-])c(Cl)c1)CNC(=O)c1ccc([N+](=O)[O-])c(Cl)c1` gave KLK7 zymogen act -1, SMARCA2 act 4, FAS-TE inh 56*, GAA850 FXN act -2 and FAS-TE conf 63*.
For O=[N+]([O-])c1ccc(Sc2n[nH]c(-c3ccccc3)n2)nc1 the results were KLK7 zymogen act 0, SMARCA2 act -2, FAS-TE inh 52*, GAA850 FXN act 3 and FAS-TE conf 64*.
For O=C(CN1C(=O)c2ccc([N+](=O)[O-])cc2C1=O)NCCC1=CCCCC1 the results were KLK7 zymogen act 1, SMARCA2 act 0, FAS-TE inh 54*, GAA850 FXN act 1 and FAS-TE conf 54*.
For CCOc1cc(C(=O)Nc2cc(OC)cc(OC)c2)ccc1OCC(=O)N1CCOCC1 the results were KLK7 zymogen act 0, SMARCA2 act -2, FAS-TE inh -5 and GAA850 FXN act 0.
Screening COc1ccc(CNCc2ccc([N+](=O)[O-])cc2)cc1OC returned KLK7 zymogen act -1, SMARCA2 act -1, FAS-TE inh -1 and GAA850 FXN act 1.
Screening O=C(Cn1cnc2cc([N+](=O)[O-])ccc2c1=O)Nc1ccc2c(c1)OCO2 returned KLK7 zymogen act -1, SMARCA2 act -4, FAS-TE inh 75*, GAA850 FXN act 0 and FAS-TE conf 53*.
For CCN(C[C@H]1N[C@@](Cc2ccccc2)(C(=O)OC)[C@H]2C(=O)N(Cc3ccccc3)C(=O)[C@@H]12)C(=O)Nc1ccc(Cl)cc1 the results were KLK7 zymogen act 0, SMARCA2 act 2, FAS-TE inh 60*, GAA850 FXN act -7 and FAS-TE conf 36.
O=C(OCc1ccccc1F)c1cc([N+](=O)[O-])ccc1N1CCOCC1 was read as KLK7 zymogen act 0, SMARCA2 act 0, FAS-TE inh 32 and GAA850 FXN act 3.
`COC(=O)c1ccc(Nc2nnc(-c3ccc(C)c(S(=O)(=O)NCC4CCCO4)c3)c3ccccc23)cc1` (stereo unspecified) gave KLK7 zymogen act -1, SMARCA2 act -4, FAS-TE inh 67*, GAA850 FXN act 2 and FAS-TE conf 21.
`N#CC1(NC(=O)COC(=O)c2cccc(-n3cnnn3)c2)CCCCC1` gave KLK7 zymogen act 0, SMARCA2 act 0, FAS-TE inh -3 and GAA850 FXN act 0.
`Cc1ccc2nc3[nH]c(=O)[nH]c(=O)c3c(N)c2c1` gave KLK7 zymogen act 7, SMARCA2 act 2, FAS-TE inh -4 and GAA850 FXN act 3.
Screening O=C(CSc1nc2ccccc2c(=O)n1-c1ccc(F)c(Cl)c1)Nc1cccc(S(=O)(=O)N2CCOCC2)c1 returned KLK7 zymogen act 0, SMARCA2 act 0, FAS-TE inh 78*, GAA850 FXN act -11 and FAS-TE conf 24.
O=C(COC(=O)c1cc([N+](=O)[O-])ccc1NCCO)Nc1ccc2c(c1)OCO2 was read as KLK7 zymogen act 0, SMARCA2 act -2, FAS-TE inh 77*, GAA850 FXN act 2 and FAS-TE conf 51*.
COc1cc(/C=C2\SC(=O)N(Cc3ccc(F)cc3)C2=O)cc([N+](=O)[O-])c1O was read as KLK7 zymogen act 0, SMARCA2 act 0, FAS-TE inh 68*, GAA850 FXN act 0 and FAS-TE conf 37.
`O=S(=O)(Nc1cccc(-c2ccc(N3CCCCCC3)nn2)c1)c1cccc(F)c1` gave KLK7 zymogen act 12, SMARCA2 act 6, FAS-TE inh 61*, GAA850 FXN act 5 and FAS-TE conf 1.
`COc1cccc(-c2cc(C(=O)Nc3ccc([N+](=O)[O-])cn3)c3ccccc3n2)c1` gave KLK7 zymogen act 0, SMARCA2 act -3, FAS-TE inh 52*, GAA850 FXN act -2 and FAS-TE conf 8.
Screening CC(=O)NC12CC3CC(C1)CC(C(=O)Nc1nc4ccc(S(C)(=O)=O)cc4s1)(C3)C2 returned KLK7 zymogen act 0, SMARCA2 act -1, FAS-TE inh -2 and GAA850 FXN act 0.
For COc1ccc(NC(=O)Nc2ccc3c(c2)C(=O)N([C@H](C)CO)C[C@H](C)[C@@H](CN(C)Cc2ccc(Cl)c(Cl)c2)OCCCC[C@@H](C)O3)cc1 the results were KLK7 zymogen act 0, SMARCA2 act -2, FAS-TE inh 62*, GAA850 FXN act -3 and FAS-TE conf 8.
`C[C@H](CO)N1C[C@H](C)[C@@H](CN(C)C(=O)NC2CCCCC2)Oc2c(NC(=O)Nc3ccccc3)cccc2C1=O` gave KLK7 zymogen act 0, SMARCA2 act 0, FAS-TE inh 66*, GAA850 FXN act -1 and FAS-TE conf 77*.
Screening Fc1ccc(-c2ccc3c(n2)CCCN3Cc2ccccn2)cc1 returned KLK7 zymogen act 1 and SMARCA2 act 3.
For CCOC(=O)[C@H]1[C@H]2COc3ccc(OC)cc3[C@@H]2N2C(=O)c3ccc(C)cc3NC(=O)[C@@]12C the results were KLK7 zymogen act 1, SMARCA2 act 0, FAS-TE inh 4 and GAA850 FXN act -1.
For Cc1cc(=O)n2c(ccc3ccccc32)c1C#N the results were KLK7 zymogen act 0, SMARCA2 act 0, FAS-TE inh 3 and GAA850 FXN act -2.
CCCCCCCCCCCCN1[C@@H](CC(=O)O)c2cc(F)ccc2S1(=O)=O was read as KLK7 zymogen act 1, SMARCA2 act 0, FAS-TE inh 59*, GAA850 FXN act 2 and FAS-TE conf 75*.
Screening N=c1c(S(=O)(=O)c2ccccc2)cc2c(=O)n3ccccc3nc2n1C1CCCC1 returned KLK7 zymogen act -1, SMARCA2 act -2, FAS-TE inh 21 and GAA850 FXN act 5.
